Screening data (PubChem)
Rows were chosen to be rich in hits. Some 9.2% of all compounds tested hit in one or more screens of this group.
Rab9 promoter act: qHTS Assay for Rab9 Promoter Activators; 320,000 tested, 2.8% active; Potency, µM (highest dose often 9.22 µM), without a hit: at the highest dose activation, negative = inhibition, hits mostly activators; Huh7 Rab9 promoter-luciferase reporter, luminescence, 24 h; note: % of control where 0% means no effect; nearly all actives have a fitted effect of over 60% in size
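Measured in stably transfected Huh7 cells bearing a Rab9 promoter–luciferase construct: 24 h compound treatment at 37 °C, followed by luminescence detection.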
ELG1 genotoxic: qHTS screen for small molecules that induce genotoxicity in human embryonic kidney (HEK293T) cells expressing luciferase-tagged ELG1 | HEK293T ELG1-luciferase reporter, luminescence, 16 h | Potency, µM (doses to about 46 µM), for the others: at the highest dose activity change, positive = activation, most hits filed as activators | 330,000 tested, 1.3% active | AID 504466, 2011; note: % of control where 0% means no effect; nearly all actives have a fitted effect of over 60% in size
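ELG1-luciferase HEK293T cells, 2,000/well; compound pinned in; 16 hr, 37 °C, 5% CO2; ONE-Glo, 30 min RT; luminescence on CCD imager.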
SMN2 splice up: qHTS Assay for Enhancers of SMN2 Splice Variant Expression. Potency, µM (highest dose often 46.1 µM), for the others: at the highest dose activity change, positive = activation, usual class: activators. 210,000 tested, 2.8% active. HEK293 SMN2-luciferase splicing reporter, luminescence, 30-36 h; note: % of control where 0% means no effect; nearly all actives have a fitted effect of over 55% in size
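HEK293 cells carry an SMN2 minigene-luciferase reporter in which exon 7 inclusion puts luciferase in frame. Cells were seeded at 2000 cells/well, attached for 10-12 hours, then exposed to compounds for 30-36 hours at 37C before ONE-Glo luminescence.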
NPC1 prom act: qHTS Assay for NPC1 Promoter Activators; Huh7 NPC1 promoter luciferase reporter, 24 h; Potency, µM (series often up to 9.22 µM), for the others: at the top dose activation, actives largely listed as activators; 320,000 tested, 2.4% active; note: % of control where 0% means no effect; nearly all actives have a fitted effect of over 60% in size
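In 1536-well qHTS, Huh7 cells harboring an NPC1 promoter–luciferase construct received compound for 24 h; activation was quantified by luminescence following luciferase reagent addition.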
ELG1 DNA repair: qHTS screen for small molecules that inhibit ELG1-dependent DNA repair in human embryonic kidney (HEK293T) cells expressing luciferase-tagged ELG1 | HEK293T ELG1-luciferase reporter, luminescence, 16 h; DNA damage induced by 5-fluorouridine | Potency, µM (series often up to 46.1 µM), without a hit: at the highest dose activity change, negative = inhibition, actives largely listed as inhibitors | 330,000 tested, 2.3% active; note: % is set by controls: 0 for no effect and ±100 for the full control effect; nearly all actives have a fitted effect of over 55% in size
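5-Fluorouridine DNA damage + compound/DMSO, 2,000 cells/well, 16 h, 37 °C/5% CO2. ONE-Glo, 30 min RT, luminescence. Readout = decrease in reporter signal.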
FLuc counter: qHTS profiling assay for firefly luciferase inhibitor/activator using purifed enzyme and Km concentrations of substrates (counterscreen for miR-21 project). purified FLuc, Km substrates, luminescence inhibition. Potency, µM (titrated, usually from 57.5 µM), for the others: at the highest dose activity change, negative = inhibition, actives largely listed as inhibitors. 360,000 tested, 6.9% active. AID 588342, 2011;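 note: plate controls were vehicle for no effect and reference inhibitor for full effect; nearly all actives have a fitted effect of over 55% in size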
Target sequence (P08659 whole entry, looked up): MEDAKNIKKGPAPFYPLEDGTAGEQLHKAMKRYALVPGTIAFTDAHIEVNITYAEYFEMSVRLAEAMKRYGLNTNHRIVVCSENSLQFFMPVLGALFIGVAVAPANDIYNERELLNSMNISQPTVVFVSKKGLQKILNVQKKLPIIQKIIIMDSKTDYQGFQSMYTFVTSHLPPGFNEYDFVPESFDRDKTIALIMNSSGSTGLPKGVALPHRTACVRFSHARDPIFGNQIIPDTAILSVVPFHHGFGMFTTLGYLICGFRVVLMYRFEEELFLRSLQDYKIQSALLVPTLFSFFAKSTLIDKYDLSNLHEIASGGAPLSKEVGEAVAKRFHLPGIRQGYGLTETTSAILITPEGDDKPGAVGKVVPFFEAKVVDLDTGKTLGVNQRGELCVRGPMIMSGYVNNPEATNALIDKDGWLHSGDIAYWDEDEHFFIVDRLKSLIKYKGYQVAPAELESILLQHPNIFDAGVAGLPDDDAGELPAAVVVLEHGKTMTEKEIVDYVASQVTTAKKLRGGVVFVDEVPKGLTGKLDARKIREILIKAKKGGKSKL
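Biochemical qHTS of compounds, final roughly 60 µM downward over six points, against 10 nM purified firefly luciferase using Km concentrations of substrates (10 uM D-luciferin, 10 uM ATP) in Tris acetate pH 7.5 buffer; luminescence output.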
Numbers without * were called inactive; ? = inconclusive; / = not tested or not shown; [ ] = remark or other dose. Calls come from the whole dose curve; as a rule, active = well fitted curve in the direction sought with a large enough effect; inconclusive = small, poorly fitted or top-dose-only effect, or another doubt; inactive = no such curve, though single readings can be large; an effect the other way counts as inactive or inconclusive. Potency is the fitted concentration of half-maximal effect.

SMILES	Rab9 promoter act	ELG1 genotoxic	SMN2 splice up	NPC1 prom act	ELG1 DNA repair	FLuc counter
Cc1cc(C)n(-c2nc3ccccc3nc2N2CCN(c3cccc(C)c3C)CC2)n1	/	/	-0.7%	/	/	-0.2%
COc1ccc2nc(C)cc(N/N=C/c3ccccc3)c2c1	-4.7%	4.2%	/	-1.5%	-8.5%	9.53µM*
Cc1ccccc1C(=O)n1nc(-c2ccco2)nc1NCc1cccs1	/	/	2.4%	/	/	-7.3%
Cc1nc2cc(NC(=O)C3COc4ccccc4O3)ccc2s1 (stereo not given)	?	?	/	?	?	12µM*
CCOc1ccc(NC(=O)CCc2c(C)nc3cc(-c4ccc(Cl)cc4)nn3c2C)cc1	/	/	-16.9%	/	/	6.75µM*
Cc1ccc(C2/C(=C(\O)c3cnn(-c4ccccc4)c3C)C(=O)C(=O)N2CCN(C)C)o1 (stereo not given)	?	-0.1%	-22.7%	?	-0.6%	-13.4%
CC(C)CC(=O)Nc1c2c(nn1-c1ccc(F)cc1)CS(=O)(=O)C2	-2.2%	-2.8%	/	1.4%	-0.9%	1.7%
COc1ccc(-c2[nH]ncc2CN2CCN(Cc3cccs3)CC2)cc1F	-0.2%	-11.2%	-18.4%	?	20.6µM*	-2.2%
Cc1ccc(-n2c(C)cc(C(=O)COc3cccnc3[N+](=O)[O-])c2C)cc1	-4.7%	?	-42.4%	-1.7%	?	16.9µM*
O=C(Nc1ccc(OC(F)(F)F)cc1)c1ccc(-n2cncn2)nc1	-10.6%	-3.5%	-25.0%	-17.9%	?	-1.9%
CC(C)CCNS(=O)(=O)c1ccc(N2CCCCS2(=O)=O)cc1	/	/	/	/	/	-7.4%
Cc1c(/C(O)=C2\C(=O)C(=O)N(CCN(C)C)C2c2ccccc2)cnn1-c1ccccc1 (stereo not given)	20.6%	?	/	19.4%	?	16.9µM*
O=C(COc1cccc2cccnc12)Nc1ccccc1	3.98µM*	11.0%	?	?	?	21.3µM*
COC1=CC(=O)c2ccccc2C1=O	/	-8.6%	/	/	18.3µM*	/
CCOc1cc(/C=C/c2cc(C(=O)O)c3ccccc3n2)ccc1O	2.3%	10.4%	13.0%	0.9%	?	4.26µM*
CC(=O)c1ccc(N/C=C/C(=O)c2ccc(Br)cc2)cc1	3.98µM*	6.51µM*	/	2.82µM*	?	-4.6%
CCCc1ccc2oc(C(=O)NCCCN3CCOCC3)c(C)c2c1	1.3%[1.84 µM]	?	/	13.7%	?	13.5µM*
O=C(NCCc1ccccc1)c1cc(-c2ccc(Br)cc2)on1	/	/	-7.2%	/	/	-6.8%
C/C(=C\C(=O)c1ccccc1)Nc1ccc2c(c1)OCO2	3.98µM*	?	22.4µM*	2.82µM*	?	3.79µM*
N#Cc1c(/N=C/c2cccs2)sc2c1CCC2	2µM*	7.08µM*	17.8µM*	3.16µM*	?	1.51µM*
Cc1ccc(S(=O)(=O)N2CCOCC2)cc1NC(=O)COC(=O)CNC(=O)c1ccc(Oc2ccccc2)cc1	-4.3%	0.7%	-14.2%	0.1%	1.9%	1.9µM*
Cc1c(C(=O)NCc2ccccn2)oc2ccc(S(=O)(=O)N3CCC4(CC3)OCCO4)cc12	-6.8%	-2.3%	-6.5%	-4.4%	?	4.0%
C/C(=N\Nc1ccc(C(=O)O)cc1)c1nc2ccccc2n1C	1.12µM*	?	10µM*	0.562µM*	?	10.7µM*
O=C(CCCC(=O)OCC(=O)c1ccc(F)cc1)Nc1cc(C(F)(F)F)ccc1Cl	-0.8%	1.7%	20.2%	1.6%	11.0%	12µM*
O=C(NCCCN1CCOCC1)c1cc(-c2ccc(O)cc2)on1	-1.7%	0.6%	-1.6%	1.8%	?	-2.2%
SMILES	Rab9 promoter act	ELG1 genotoxic	SMN2 splice up	NPC1 prom act	ELG1 DNA repair	FLuc counter
CCCn1c(SC2C(=O)CC(C)(C)CC2=O)nc2c1c(=O)n(C)c(=O)n2C	6.6%	2.4%	-8.3%	-7.8%	21.8%	1.0%
O=C(c1ccco1)N1CCN(C(=S)NCc2ccc(F)cc2)CC1	-4.1%	2.6%	/	-5.6%	-1.3%	1.8%
O=C1NC(=O)/C(=C/c2ccc(O)cc2)S1	?	?	/	29.8%	?	15.1µM*
CCCNC(=O)c1oc2ccc3c(c2c1C)C=CC(C)(C)O3	3.55µM*	?	/	?	?	10.7µM*
Cc1cc(C)cc(OCC(=O)OCC(=O)Nc2cc(S(=O)(=O)N3CCOCC3)ccc2C)c1	1.3%	-2.5%	/	-1.1%	8.5%	2.5%
COc1ccc2c(c1)c(CC(=O)Nc1ccc(C(C)=O)cc1)c(C)n2C(=O)c1ccc(Cl)cc1	-0.3%	0.0%	21.0%	-2.6%	11.6µM*	-17.6%
Cc1cc(NC(=O)CCNS(=O)(=O)c2ccc3c(c2)CCCC(=O)N3)ccc1Br	/	/	/	/	/	-3.4%
O=C(Nc1nnc(SCc2ccccc2)s1)C1=COCCO1	3.55µM*	?	/	3.55µM*	?	?
CCOC(=O)c1sc(=NC(=O)c2c(F)cccc2F)n(C)c1C	?	?	/	22.5%	?	-21.7%
CCOc1ccc(-c2nnn(CCC(=O)O)n2)cc1OC	0.3%	-2.0%	15.7%	-2.2%	-14.2%	-1.8%
COc1ccc2nc(-c3cccc(N)c3)[nH]c2c1	2.51µM*	?	/	1.58µM*	?	2.39µM*
COc1ccccc1NC=C1C(=O)OC(C)(C)OC1=O	9.0%	-0.4%	8.8%	-4.3%	?	10.7µM*
O=C(CN1CCN(Cc2ccc(F)cc2)CC1)NCc1ccccc1	-1.9%	-2.8%	/	-2.0%	-11.0%	0.0%
COc1ccc(-c2nnc(-c3cccs3)o2)cc1OC	3.16µM*	14.1µM*	154.1%	2.82µM*	?	8.49µM*
Cc1cn2c(=O)c(S(=O)(=O)N3CCN(c4cc(Cl)ccc4C)CC3)c(C)nc2s1	/	/	/	/	/	2.2%
Cc1ccc(S(=O)(=O)NCCC(=O)N2CC(C)OC(C)C2)cc1C (stereo not given)	1.2%	-2.3%	/	1.5%	?	0.0%
O=C(COc1ccc2ccccc2c1)NC1CC(=O)N(c2ccccc2)C1 (stereo not given)	/	/	/	/	/	-12.9%
N/C(=N\c1nc2ccccc2o1)NC(=O)c1cccc(Cl)c1	2.4%	7.1%	/	14.8%	14.1%	0.8%
O=C(CNC(=O)c1ccco1)Nc1ccc2c(c1)OCCO2	1µM*	1.16µM*	/	1.78µM*	?	6.01µM*
